DAX1 inh – blocks DAX1 repression of SF-1 activated StAR promoter | HEK293T StAR-luciferase reporter, SF-1/DAX-1 repression relief | inhibition, % at 6.8 µM | 1.1% of 370,000 active | AID 652010;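 active = inhibition above the mean over all tested compounds plus 3 SD, cut at about 3.6% in these data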;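 note: higher inhibition means more luminescence from relief of DAX-1 repression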
SMARCA2 act – SMARCA2 function activation, primary screen; MG213 cells, MMTV-luciferase reporter, dexamethasone, overnight; activation, % at 9.1 µM; 1% of 370,000 active; AID 652017; in the data active = activation above about 7.8%
hgDAF-12 ag – activates the H. glycines DAF-12 receptor ligand-binding domain. 1.8% of 370,000 active. AID 687014. HEK293 GAL4-hgDAF12 UAS-luciferase reporter, agonist luminescence; normalized to butyrate control. activation, % at 6.8 µM;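 active = activation above a cutoff set at the mean of all screened compounds plus 3 SD, cut at about 10% in these data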
hcDAF-12 act – activates DAF-12 receptor from parasite H. contortus; HEK293 hcDAF-12 lit1-tk-luc reporter, luminescence; 0% DMSO, 100% Δ7-dafachronic acid; activation, % at 6.8 µM; 1.4% of 370,000 active; AID 652067;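 active = activation above the mean of all tested compounds plus 3 SD, cut at about 5.5% in these data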
ssDAF12 agonist – activates DAF-12 receptor from parasite S. stercoralis; 1% of 370,000 active; activation, % at 6.8 µM; AID 652126; HEK293 ssDAF-12/GRIP1 lit1-tk-luc reporter, luminescence; % of 3 µM dafachronic acid response;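 active = activation above the mean over all tested compounds plus 3 SD, cut at about 0.9% in these data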
DAX1 conf – NR0B1 (human) inhibition, confirmation. HEK293T StAR-promoter luciferase reporter, SF-1/DAX-1 repression. shares compounds with DAX1 inh. inhibition, % at 6.8 µM. 87% of 2,400 active;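 active = inhibition above the average of every tested compound plus 3 SD, cut at about 3.8% in these data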;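 note: active compounds raise luminescence by relieving repression of the StAR reporter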
Target sequence (P51843 whole entry, looked up): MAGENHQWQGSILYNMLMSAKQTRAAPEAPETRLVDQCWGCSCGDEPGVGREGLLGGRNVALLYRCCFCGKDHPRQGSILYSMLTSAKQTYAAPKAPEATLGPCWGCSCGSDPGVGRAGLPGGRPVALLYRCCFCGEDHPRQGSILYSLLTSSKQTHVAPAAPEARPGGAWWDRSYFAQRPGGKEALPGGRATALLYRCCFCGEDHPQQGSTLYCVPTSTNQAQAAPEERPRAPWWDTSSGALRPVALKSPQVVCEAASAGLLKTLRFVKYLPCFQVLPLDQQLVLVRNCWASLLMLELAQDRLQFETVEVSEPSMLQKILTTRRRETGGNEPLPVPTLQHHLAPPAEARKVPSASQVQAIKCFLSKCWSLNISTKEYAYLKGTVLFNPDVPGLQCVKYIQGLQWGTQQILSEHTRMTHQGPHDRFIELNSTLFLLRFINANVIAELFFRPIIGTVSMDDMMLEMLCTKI
SF1 mutant ctr – counter-screen for DAX1 inhibitors: nonselective inhibitors with SF-1 AF2 mutant | AID 652136 | 78% of 2,400 active | inhibition, % at 6.8 µM | shares compounds with DAX1 inh | HEK293 StAR-luciferase, luminescence;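 active = inhibition above the mean of all tested compounds plus 3 SD, cut at about 3% in these data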
SMARCA2 act conf – SMARCA2 activation, confirmation screen; shares compounds with SMARCA2 act; MG213 cells, MMTV-luciferase with dexamethasone, luminescence, overnight; MG213 cells expressing E1A, Rb sequestered; DMSO wells 0%, reference activator 100%; activation, % at 9.1 µM; 30% of 3,500 active;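 active = activation above its plate's cutoff, the mean activation of tested wells plus 3 SD, cut at about 7.9% in these data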
GAL4-VP16 Luc – counter-screen for SMARCA2 activators: GAL4-VP16 luciferase reporter activation; HEK293 GAL4-VP16 pG5luc reporter, luciferase luminescence; scaled: DMSO wells 0%, SAHA wells 100%; shares compounds with SMARCA2 act; 41% of 3,500 active; AID 686939; activation, % at 9.1 µM;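 active = activation above the solvent-only control well mean plus 3 SD, averaged across control plates, cut at about 5.2% in these data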
Large screens that a line does not name were inactive (follow-up assays come after a bar, where shown). This is a sample that favours compounds with a hit; in the whole collection about 4.2% have one here.

O=c1cc(-c2ccc(O)c(O)c2)oc2ccc3ccccc3c12	DAX1 inh 8.4, SMARCA2 act 8.2, hgDAF-12 ag 10 | DAX1 conf inactive | SF1 mutant ctr inactive | SMARCA2 act conf inactive | GAL4-VP16 Luc 5.2
C=CCSc1nnc(NC(=O)C2=COCCO2)s1	DAX1 inh 6.8, SMARCA2 act 8.0, hcDAF-12 act 5.7 | DAX1 conf 7.1 | SF1 mutant ctr 6.6 | SMARCA2 act conf 8.2 | GAL4-VP16 Luc 11
N#Cc1ccc2sn(-c3ccccc3)c(=O)c2c1	DAX1 inh 7.9, SMARCA2 act 12, hgDAF-12 ag 11 | DAX1 conf 5.1 | SF1 mutant ctr 3.5 | SMARCA2 act conf 7.9 | GAL4-VP16 Luc 11
COc1ccc(NC(=S)N2CCN(c3ccc([N+](=O)[O-])cc3)CC2)cc1OC	none
Cc1ccc2c(c1)N(CC(=O)NCCCc1ccccc1)C(=O)c1cccnc1O2	none
COC(=O)[C@]12C[C@H](CC(=O)NCc3cccc4ccccc34)C(=O)N(CCc3ccc(OC)c(OC)c3)C1=C[C@H](C(C)C)O[C@@H]2C1CC1	none
COCCn1c(/C=C/c2ccccc2)nc2ccccc21	DAX1 inh 9.8, SMARCA2 act 9.2, hgDAF-12 ag 11 | DAX1 conf 9.7 | SF1 mutant ctr 3.5 | SMARCA2 act conf inactive | GAL4-VP16 Luc 13
Clc1ccc2nc(CNc3nc(N4CCOCC4)nc4c3ncn4-c3ccsc3)[nH]c2c1	none (no result: DAX1 inh, SMARCA2 act)
Cn1cccc1C(=O)NCC1COc2ccccc2O1 (stereo unspecified)	DAX1 inh 4.7, SMARCA2 act 11 | DAX1 conf 5.1 | SF1 mutant ctr inactive | SMARCA2 act conf 10 | GAL4-VP16 Luc 7.1
COc1ccc(C(=O)Nc2cccc(/C(C)=N\NC(=O)c3ccoc3C)c2)cc1OC	DAX1 inh 12, SMARCA2 act 8.4, hgDAF-12 ag 13 | DAX1 conf inactive | SF1 mutant ctr inactive | SMARCA2 act conf inactive | GAL4-VP16 Luc 7.9
COc1ccc(CCNC(=O)c2cccn2C)cc1	DAX1 inh 6.3, SMARCA2 act 8.3 | DAX1 conf 7.8 | SF1 mutant ctr 6.5 | SMARCA2 act conf inactive | GAL4-VP16 Luc 9.7
CC1(c2nnnn2-c2ccc3c(c2)OCCO3)CCC(=O)N1Cc1cccc(C(F)(F)F)c1 (stereo unspecified)	none
Cc1cc(NC(=O)c2ccco2)sc1C	DAX1 inh 4.5, SMARCA2 act 9.1, hcDAF-12 act 5.7 | DAX1 conf 6.4 | SF1 mutant ctr 4.5 | SMARCA2 act conf 12 | GAL4-VP16 Luc 11
O=C(NCCC1=CCCCC1)c1ccc([N+](=O)[O-])cc1	DAX1 inh 4.6, SMARCA2 act 9.5, hgDAF-12 ag 13 | DAX1 conf 13 | SF1 mutant ctr 7.2 | SMARCA2 act conf 13 | GAL4-VP16 Luc 12
CN(CCO)c1c2c(nc3cc(-c4cccc(F)c4)nn13)CCCC2	DAX1 inh 6.4, SMARCA2 act 13 | DAX1 conf 10 | SF1 mutant ctr 4.0 | SMARCA2 act conf 11 | GAL4-VP16 Luc 18
COC(=O)c1ccccc1NC(=O)N1CCc2ccc(NC(=O)c3ccccn3)cc2C1	DAX1 inh 5.1, SMARCA2 act 8.1 | DAX1 conf inactive | SF1 mutant ctr inactive | SMARCA2 act conf inactive | GAL4-VP16 Luc 7.5
CCN1CCN(c2ccc(NC(=O)c3cc4ccccc4cc3OC)cc2C)CC1	DAX1 inh 5.1, SMARCA2 act 12, hgDAF-12 ag 11 | DAX1 conf 7.0 | SF1 mutant ctr 3.1 | SMARCA2 act conf 8.1 | GAL4-VP16 Luc 13
O=S1(=O)c2c(cccc2N2CCSCC2)Oc2ccccc2CN1Cc1cn(Cc2cccc(F)c2)nn1	none
COc1ccc(Cc2c(-c3ccc(OC)c(OC)c3)nc3c(C)cc(Br)cn23)c(C)c1	none
O=C(/C=C/c1ccc2c(c1)OCO2)Nc1cccnc1	DAX1 inh 11, SMARCA2 act 13, hgDAF-12 ag 11 | DAX1 conf 14 | SF1 mutant ctr 4.5 | SMARCA2 act conf inactive | GAL4-VP16 Luc 5.6
Cc1ccc(NC(=O)Nc2ccc3c(c2)OCO3)c(OC(F)F)c1	DAX1 inh 5.7, SMARCA2 act 8.5 | DAX1 conf 9.1 | SF1 mutant ctr 7.1 | SMARCA2 act conf 9.0 | GAL4-VP16 Luc 9.4
C=CCN1C[C@H](COC(=O)c2ccc(C)c(C)c2)Oc2cccc(F)c2S1(=O)=O	none
CCCCNC(=O)C[C@H]1C[C@@]2(C(=O)OC)C(=C[C@H](C(C)C)O[C@@H]2C2CC2)N(Cc2ccc3c(c2)OCO3)C1=O	none
Nc1nc2nn(-c3ccccc3)nc2c(=O)[nH]1	none
COc1cc(CN2CCN(c3ncc(Cc4ccccc4)cn3)CC2)cc(OC)c1	none
CC1CCN(c2nc3ccc(C(=O)NCCCN4CCCCC4)cc3s2)CC1	DAX1 inh 5.9, SMARCA2 act 12, hgDAF-12 ag 11 | DAX1 conf 12 | SF1 mutant ctr 7.2 | SMARCA2 act conf inactive | GAL4-VP16 Luc 17
CC(=O)Nc1cccc(-c2cccc3nccn23)c1	DAX1 inh 5.4, SMARCA2 act 11 | DAX1 conf 5.6 | SF1 mutant ctr 3.7 | SMARCA2 act conf 8.9 | GAL4-VP16 Luc 7.7
COc1cccc(S(=O)(=O)N(C)C[C@H]2Oc3ncc(Br)cc3C(=O)N([C@H](C)CO)C[C@H]2C)c1	none
CCCCNC(=O)NCC1CCN(Cc2ccc(OC)cc2)CC1	none
CC(C)c1ccc(CC(=O)N2CCC2(C)C(=O)NS(=O)(=O)c2ccc(Cl)s2)cc1 (stereo unspecified)	none
CCOC(=O)N1CCN(C(=O)C[C@H]2C[C@@]3(C(=O)OC)C(=C[C@H](C(C)(C)C)O[C@@H]3C)N(CCC3=CCCCC3)C2=O)CC1	none
N#C/C(=N\Nc1cccc(F)c1)C(=N)N1CCCCCC1	DAX1 inh 6.8, SMARCA2 act 8.5, hgDAF-12 ag 13, ssDAF12 agonist 1.7 | DAX1 conf 19 | SF1 mutant ctr 8.6 | SMARCA2 act conf inactive | GAL4-VP16 Luc 11
COc1ccccc1Oc1ccc(-c2cnc3ccccc3n2)cc1[N+](=O)[O-]	none
CCCNC(=O)c1cc2c(c(-c3cccc(-c4ccccc4F)c3)n1)[C@@H](CCO)N(C(=O)CC1CC1)C2	none
O=c1cc(-c2ccc(O)c(O)c2)oc2c1ccc1ccccc12	none
CCN1CCN(c2ccc(NC(=O)c3ccc4c(c3)OCCO4)cc2C)CC1	DAX1 inh 7.9, SMARCA2 act 11, hgDAF-12 ag 11 | DAX1 conf 11 | SF1 mutant ctr 5.2 | SMARCA2 act conf inactive | GAL4-VP16 Luc 7.9
